# m5-HT2A agonist = activates the mouse 5-HT2A serotonin receptor | CHO-K1 mHTR2A beta-arrestin complementation, luminescence; percent of 30 µM serotonin response | P35363 | AID 624169 | actives 0.66% (n = 360,000) | activation, % at 7.6 µM;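 active = activation above a run cutoff, the mean activation of all tested compounds plus 3 SD, cut at about 14% in these data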;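 also: 0% = plate median of compound wells and 100% = 30 µM serotonin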
# ANO1 block = blocks the mouse calcium-activated chloride channel TMEM16A. Q8BHY3. HEK293 TMEM16A/YFP iodide influx fluorescence, ionomycin. normalized B-score (activity score, 25-100; higher = stronger inhibition) at 10 µM. actives 1.2% (n = 310,000);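 active = ratio plate-corrected score three or more library SD toward inhibition, starting fluorescence score within five deviations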;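 also: score derived from kinetic fluorescence span divided by baseline fluorescence per well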
# NOD2-RIPK2 inh = NOD2-RIPK2 protein interaction inhibition | O43353 | CHO BLA complementation NOD2-RIPK2, CCF4 ratio | inhibition, % at 4.98 µM | actives 0.38% (n = 360,000); in the data active = inhibition above about 21%;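 also: 0% = vehicle only and 100% = reference blocker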
# Target sequence (O43353 whole entry, looked up): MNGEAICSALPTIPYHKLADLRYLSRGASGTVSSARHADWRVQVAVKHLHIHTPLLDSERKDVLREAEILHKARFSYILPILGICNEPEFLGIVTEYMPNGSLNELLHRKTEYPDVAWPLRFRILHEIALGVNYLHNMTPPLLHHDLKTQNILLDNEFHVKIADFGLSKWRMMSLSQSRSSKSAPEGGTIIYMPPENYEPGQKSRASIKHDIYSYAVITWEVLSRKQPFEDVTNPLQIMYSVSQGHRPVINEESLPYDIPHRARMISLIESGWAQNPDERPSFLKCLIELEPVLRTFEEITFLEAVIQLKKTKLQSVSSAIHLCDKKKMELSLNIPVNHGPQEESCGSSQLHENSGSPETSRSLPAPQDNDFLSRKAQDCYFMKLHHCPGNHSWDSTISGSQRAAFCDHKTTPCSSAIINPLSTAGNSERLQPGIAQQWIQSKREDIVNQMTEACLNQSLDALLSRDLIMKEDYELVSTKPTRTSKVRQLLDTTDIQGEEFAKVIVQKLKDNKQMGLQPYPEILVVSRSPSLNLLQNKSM
# TLR9-MyD88 inh = TLR9-MyD88 interaction inhibition; CHO BLA complementation TLR9-MyD88, CCF4 FRET ratio; inhibition, % at 4.98 µM; actives 0.21% (n = 340,000); AID 504734;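 active = inhibition above the mean over all tested compounds plus 3 SD, cut at about 21% in these data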;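 also: 0% = DMSO only wells and 100% = clavulanate BLA inhibitor control wells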
# TLR4 MyD88 comp = TLR4-MyD88 interaction inhibition in cells; O00206+Q99836; HeLa CL3-4 TLR4/MyD88 BLA complementation, FRET ratio; inhibition, % at 8.4 µM; actives 0.18% (n = 200,000); AID 861; in the data active = inhibition above about 25%;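 also: 0% = vehicle and 100% = reference inhibitor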
# TMEM16A act = activates or potentiates the mouse TMEM16A chloride channel | B-score at 10 µM | Q8BHY3 | actives 0.3% (n = 340,000) | AID 623877 | HEK293 TMEM16A/YFP-H148Q/I152L, iodide quench fluorescence; active compounds read low;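 active = fluorescence-ratio B-score plate-corrected deviation score at least 3 library SD below zero, with starting fluorescence score within 5 deviations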;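 also: channel opened by trigger with iodide after compound preincubation; score built on the fluorescence ratio of max minus min over baseline; more negative score means more quench and so TMEM16A activation or potentiation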
# TLR9-MyD88 conf = TLR9-MyD88 interaction inhibition, confirmation | inhibition, % at 4.98 µM | AID 540250 | shares compounds with TLR9-MyD88 inh | actives 51% (n = 680) | CHO TLR9/MyD88 BLA complementation, CCF4 FRET ratio;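 active = mean inhibition across three repeats above about 21% taken from the earlier screen, limit read from the data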;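 also: blue over green emission ratio reports constitutive TLR9 MyD88 association via BLA complementation; 0% = DMSO vehicle wells and 100% = clavulanate BLA inhibitor wells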
# BLA counter-1 = non-selective beta-lactamase inhibitors in TLR9-MyD88 counter-screen; inhibition, % at 4.98 µM; shares compounds with TLR9-MyD88 inh; actives 7% (n = 680); CHO-BLA cells, CCF4 FRET ratio, BLA reporter;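 active = mean inhibition above a 50% cutoff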;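 also: counterscreen of TLR9-MyD88 hits on CMV-driven BLA in CHO-K1 cells; 0% = DMSO alone and 100% = clavulanate blocking BLA; higher means less blue over green ratio so more BLA blockade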
# TLR9 CHO tox = CHO cell toxicity counter-screen for TLR9-MyD88 inhibitors | TLR9-MyD88 CHO cells cytotoxicity, luminescence | inhibition, % at 4.98 µM | actives 39% (n = 680) | shares compounds with TLR9-MyD88 inh | AID 588336; in the data active = inhibition above about 11%
# MOR ag counter = OPRM1 agonism in mouse HTR2A counterscreen | U2OS OPRM1 beta-arrestin PathHunter, luminescence; DMSO 0%, DAMGO 9.3 µM 100% | actives 5.3% (n = 2,300) | shares compounds with m5-HT2A agonist | AID 624380 | activation, % at 9.3 µM;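 active = mean activation above the mean of DMSO-only wells plus 3 SD, cut at about 0.5% in these data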
# m5-HT2A ag conf = confirmation of mouse HTR2A serotonin receptor agonists | shares compounds with m5-HT2A agonist | CHO-K1 PathHunter beta-arrestin recruitment, luminescence; DMSO 0%, 30 µM serotonin 100% | activation, % at 7.6 µM | actives 19% (n = 2,300) | AID 624381;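 active = mean activation across triplicates above the hit threshold derived in the original primary screen, cut at about 15% in these data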
# NOD2 RIPK2 conf = NOD2-RIPK2 interaction inhibition confirmed; inhibition, % at 4.98 µM; actives 70% (n = 1,200); CHO cells, NOD2-RIPK2 BLA complementation, CCF4 FRET; shares compounds with NOD2-RIPK2 inh;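 active = mean inhibition across replicates above a set limit taken from the earlier primary screen, cut at about 21% in these data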;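 also: 0% = DMSO-only wells and the high end = clavulanate BLA-blocked wells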
# BLA counter-2 = hits BLA reporter in NOD2-RIPK2 inhibitor counterscreen; shares compounds with NOD2-RIPK2 inh; CHO BLA reporter, CCF4 FRET ratio; inhibition, % at 4.98 µM; actives 57% (n = 1,200);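 active = mean inhibition above the low-control mean inhibition plus three low-control SD, cut at about 11% in these data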;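 also: 0% = DMSO only wells and 100% = clavulanate high control wells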
# The depositor's hits bear a star; i = inactive; / = not tested or not shown. Most compounds without a hit are left out; they make up all but 2.4% or so of the library.
SMILES,m5-HT2A agonist,ANO1 block,NOD2-RIPK2 inh,TLR9-MyD88 inh,TLR4 MyD88 comp,TMEM16A act,TLR9-MyD88 conf,BLA counter-1,TLR9 CHO tox,NOD2 RIPK2 conf,BLA counter-2,others
COc1ccc(N(CC(=O)Nc2ccc(Cc3ccncc3)cc2)S(=O)(=O)c2ccccc2)cc1,-5,i,-10,-4,/,i,/,/,/,/,/,
O=C(Nc1ccc2c(c1)Cc1ccccc1-2)c1cc2ccccc2o1,0,i,-6,4,9,i,/,/,/,/,/,
Cc1ccc(CSC2=NCCN2C(=O)c2ccc([N+](=O)[O-])cc2)cc1,4,i,-6,-4,-9,i,/,/,/,/,/,
Cc1nnc(Sc2cc(NCCCO)c([N+](=O)[O-])c3nonc23)s1,-7,/,41*,36*,15,i,64*,4,99*,60*,18*,
Cc1ccc(C2C=C(c3ccc4c(c3)OCO4)Nc3ncnn32)cc1 (configuration not stated),4,i,42*,31*,-5,i,11,13,3,34*,42*,
N/C(=N\OC(=O)COc1ccc2ccccc2c1Br)c1ccccn1,-3,i,-8,8,-21,i,/,/,/,/,/,
c1ccc2nc(N3CCOCC3)c(N3CCCC3)nc2c1,-2,/,-3,-3,/,i,/,/,/,/,/,
Cc1ccc(-n2c(CNc3ccc(F)cc3)nnc2SCC(=O)O)cc1,0,i,-12,/,-5,i,/,/,/,/,/,
Cc1ccc(C(=O)O)cc1N1C(=O)c2cccc3c([N+](=O)[O-])ccc(c23)C1=O,12,i,56*,29*,/,i,26*,22,-3,45*,39*,
C[C@H]1CN([C@@H](C)CO)C(=O)Cc2cc(NS(=O)(=O)c3ccc(Cl)cc3)ccc2O[C@@H]1CN(C)C(=O)Nc1cccc2ccccc12,-1,/,-16,2,/,/,/,/,/,/,/,
COc1ccc(/C=C/c2nc3cc(-c4ccccc4)ccc3o2)cc1O,-3,i,23*,21*,-6,i,5,9,11*,20,27*,
O=C(NCC1CCCN(Cc2ccc3c(c2)OCCO3)C1)c1ccc2c(c1)OCO2 (configuration not stated),-3,i,-5,-13,/,i,/,/,/,/,/,
CC(=O)Nc1ccc2c(c1)Cc1cc(N3C(=O)C=CC3=O)ccc1-2,-6,/,33*,33*,/,i,56*,17,99*,85*,30*,
O=S(=O)(Nc1cccc2cccnc12)c1ccccc1,-9,i,39*,35*,/,i,18,7,98*,54*,18*,
CCCCCCSc1ccc(-c2nc3cnccn3c2NCCCC)cc1,-1,/,24*,23*,/,i,48*,50*,-7,68*,77*,
Cc1ccccc1NC(=O)c1nc(S(C)(=O)=O)ncc1Cl,-3,i,30*,38*,/,i,37*,13,87*,60*,29*,
CCC(=O)OCCNc1cc(Sc2nc3ccccc3s2)c2nonc2c1[N+](=O)[O-],-2,i,49*,39*,10,i,61*,13,98*,75*,14*,
COc1cc(S(=O)(=O)NC2CCCCC2)ccc1F,-2,i,-10,-12,-2,i,/,/,/,/,/,
Cn1nc2c3cc(F)ccc3n(Cc3ccc(F)cc3)cc-2c1=O,-2,i,-6,9,/,i,/,/,/,/,/,
CCOc1ccccc1Cn1c(=O)oc2ccc(C)cc21,-4,i,9,-4,-4,i,/,/,/,/,/,
Cc1ccccc1NC(=O)/C=C/c1ccc([N+](=O)[O-])s1,-3,i,39*,27*,19,i,28*,22,96*,37*,41*,
O=C(Cn1nc(C(=O)O)c2ccccc2c1=O)Nc1cccc(S(=O)(=O)N2CCCCCC2)c1,3,/,-9,7,/,i,/,/,/,/,/,
CSCCC(NC(=O)COc1ccccc1)C(=O)OCc1ccc([N+](=O)[O-])cc1 (configuration not stated),-5,i,-12,2,/,i,/,/,/,/,/,
COc1cc2c3nnc(-c4ccc(F)cc4)c-3cn(Cc3ccc(F)cc3)c2cc1OC,18*,i,56*,24*,2,i,11,15,3,61*,64*,MOR ag counter=0;m5-HT2A ag conf=15*
CC(=NNC(=S)N1CCN(c2ccccn2)CC1)c1nccs1,-10,/,24*,37*,/,i,28*,18,97*,42*,18*,
N#CC(C#N)=C1C=CC=CN1/C(=C\c1ccco1)C(=O)c1ccccc1,-6,i,80*,23*,-5,i,29*,9,98*,93*,17*,
CCCCNC(=O)COC(=O)c1c2c(nc3ccccc13)/C(=C\c1cccs1)CC2,-1,/,55*,45*,/,i,47*,56*,8,66*,76*,
O=C(O)c1ccc(Nc2cc(Cl)c3nonc3c2[N+](=O)[O-])cc1,6,i,-2,10,11,i,/,/,/,/,/,
O=C(N/N=C/c1cccc([N+](=O)[O-])c1)C1CC(=O)N(c2ccc(Cl)cc2)C1 (configuration not stated),1,i,-3,1,0,i,/,/,/,/,/,

# Compound activity deposited in PubChem BioAssay by several laboratories.
